# Records with an inconclusive call do not appear. Where a call stands in place of a potency, no number is given. Unmarked numbers belong to inactive results. Calls of active or inactive are those of the source. Unless noted, calls come from the whole dose curve; as a rule, active = well fitted curve in the direction sought with a large enough effect in the repeat runs; inconclusive = weak or mixed curves; inactive = no such curve, though single readings can be large; an effect the other way counts as inactive or inconclusive.
# Columns and labels:
# [1] = qHTS RealTime-Glo MT Cell Viability Assay in HEK293 cells - 8 hour (AID 1224887); note: top concentration of the series differs between compounds; nearly all actives have a fitted effect of over 50% in size
# In short: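 HEK293 + NanoLuc + prosubstrate, 600 cells/well; 5 h, 37 C/5% CO2; compound 23 nL in DMSO by pintool; 37 C; luminescence read at 0, 8, 16, 24, 32 and 40 h time points.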
# [2] = A CellTox Green Cytotoxicity Assay to monitor cytotoxicity in HEK293 cells - 16 hour (AID 1224888); note: nearly all actives have a fitted effect of over 35% in size
# In short: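 Tox21 screen in HEK293: membrane-impermeant cyanine dye fluoresces on binding dead-cell DNA; compound pinned 5 h post-seeding, plates held at 37 C, signal read repeatedly through 40 h.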
# [3] = qHTS RealTime-Glo MT Cell Viability Assay in HepG2 cells - 0 hour (AID 1224889); note: nearly all actives have a fitted effect of over 50% in size
# In short: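 Luminescence read-out: viable HepG2 cells reduce a prosubstrate to a NanoLuc substrate, giving a signal proportional to live cell number. Reads taken at 0, 8, 16, 24, 32 and 40 h of compound exposure at 37 C.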
# [4] = A CellTox Green Cytotoxicity Assay to monitor cytotoxicity in HepG2 cells - 8 hour (AID 1224890); note: nearly all actives have a fitted effect of over 45% in size
# In short: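 Measurements at 0, 8, 16, 24, 32 and 40 h of treatment captured CellTox Green fluorescence in HepG2 cells that had been co-plated with reagent and preincubated 5 h at 37 C/5% CO2.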
# [5] = qHTS assay to identify small molecule antagonists of the estrogen receptor alpha (ER-alpha) signaling pathway using the BG1 cell line in the presence of 0.1 nM 17-beta-estradiol - cell viability counter screen (AID 1259241); note: nearly all actives have a fitted effect of over 40% in size
# In short: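 The cell line endogenously expresses full-length ER-alpha and carries four EREs driving luciferase. Cells are cultured 5 days hormone-free, treated 22 hr with compounds and 0.1 nM estradiol, then viability is read by fluorescence.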
# [6] = qHTS assay to identify small molecule antagonists of the androgen receptor (AR) signaling pathway using the MDA cell line in the presence of 0.5 nM R1881 - cell viability counter screen (AID 1259242); note: nearly all actives have a fitted effect of over 45% in size
# In short: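 Concentration-response screen of compounds for toxicity in MDA-kb2 reporter cells: 16 hr at 37C with 0.5 nM R1881, endpoint live-cell protease fluorescence measured in the reporter wells.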
# [7] = qHTS assay to identify small molecule HDAC inhibitors (AID 1259364);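 note: wild-type HCT-116 cells with endogenous class I/II HDAC activity; top concentration of the series differs between compounds; nearly all actives have a fitted effect of over 45% in size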
# In short: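 Screening used wild-type human colon HCT-116 cells incubated overnight, dosed with compounds for 2 hours, and assayed with a homogeneous luminogenic HDAC I/II reagent for 30 minutes at room temperature.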
# [8] = qHTS assay to identify small molecule phospholipidosis (PLD) inducers (AID 1259344; active = well fitted curve in the direction sought with a large enough effect; an effect the other way counts as inactive or inconclusive)
# In short: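 Phospholipid accumulation was scored by imaging: fixed, Hoechst-counterstained HepG2 cells stained with LipidTOX Red after 24 h compound exposure at 37 C. Read-outs were pit count and pit intensity per well or per cell, with amiodarone and DMSO controls.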
# [9] = target: Androgen receptor (Homo sapiens) (UniProt P10275); assay: qHTS assay to identify small molecule antagonists of the androgen receptor (AR) signaling pathway using the MDA cell line in the presence of 0.5 nM R1881 (AID 1259243); note: nearly all actives have a fitted effect of over 50% in size; note: potency is the fitted concentration of half-maximal effect
# Chain of Androgen receptor (Homo sapiens) (P10275 whole entry, looked up): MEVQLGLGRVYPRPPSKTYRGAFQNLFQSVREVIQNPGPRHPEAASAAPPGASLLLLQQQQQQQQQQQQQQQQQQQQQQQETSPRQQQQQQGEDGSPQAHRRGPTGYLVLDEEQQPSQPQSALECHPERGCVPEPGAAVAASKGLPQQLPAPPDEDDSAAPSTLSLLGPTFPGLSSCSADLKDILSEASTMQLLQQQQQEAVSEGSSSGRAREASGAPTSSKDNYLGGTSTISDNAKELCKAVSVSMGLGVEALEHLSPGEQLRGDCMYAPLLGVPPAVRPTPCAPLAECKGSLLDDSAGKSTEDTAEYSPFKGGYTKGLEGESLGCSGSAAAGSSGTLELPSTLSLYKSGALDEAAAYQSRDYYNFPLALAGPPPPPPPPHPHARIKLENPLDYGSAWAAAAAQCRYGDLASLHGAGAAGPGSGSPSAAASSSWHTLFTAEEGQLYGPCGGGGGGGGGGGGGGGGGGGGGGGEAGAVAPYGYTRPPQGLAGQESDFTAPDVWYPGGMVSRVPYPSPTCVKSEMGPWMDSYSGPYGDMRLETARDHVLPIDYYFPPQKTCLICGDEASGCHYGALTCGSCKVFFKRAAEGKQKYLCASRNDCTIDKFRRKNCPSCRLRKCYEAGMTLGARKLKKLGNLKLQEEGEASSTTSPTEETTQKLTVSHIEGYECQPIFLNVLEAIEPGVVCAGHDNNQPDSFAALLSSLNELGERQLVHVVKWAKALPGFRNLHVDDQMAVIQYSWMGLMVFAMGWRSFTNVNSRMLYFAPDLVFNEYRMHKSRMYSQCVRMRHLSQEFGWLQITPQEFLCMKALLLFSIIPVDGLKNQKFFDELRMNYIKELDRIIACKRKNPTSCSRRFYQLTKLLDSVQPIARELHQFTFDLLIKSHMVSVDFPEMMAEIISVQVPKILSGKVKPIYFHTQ
# In short: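 With R1881 held at 0.5 nM (final), compound effects on MMTV-luciferase expression in MDA-kb2 cells were scored by luminescence after a 16 hr, 37C incubation.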
# [10] = target: Estrogen receptor (Homo sapiens) (UniProt P03372); assay: qHTS assay to identify small molecule antagonists of the estrogen receptor alpha (ER-alpha) signaling pathway using the BG1 cell line in the presence of 0.1 nM 17-beta-estradiol (AID 1259244); note: nearly all actives have a fitted effect of over 50% in size
# Chain of Estrogen receptor (Homo sapiens) (P03372 whole entry, looked up): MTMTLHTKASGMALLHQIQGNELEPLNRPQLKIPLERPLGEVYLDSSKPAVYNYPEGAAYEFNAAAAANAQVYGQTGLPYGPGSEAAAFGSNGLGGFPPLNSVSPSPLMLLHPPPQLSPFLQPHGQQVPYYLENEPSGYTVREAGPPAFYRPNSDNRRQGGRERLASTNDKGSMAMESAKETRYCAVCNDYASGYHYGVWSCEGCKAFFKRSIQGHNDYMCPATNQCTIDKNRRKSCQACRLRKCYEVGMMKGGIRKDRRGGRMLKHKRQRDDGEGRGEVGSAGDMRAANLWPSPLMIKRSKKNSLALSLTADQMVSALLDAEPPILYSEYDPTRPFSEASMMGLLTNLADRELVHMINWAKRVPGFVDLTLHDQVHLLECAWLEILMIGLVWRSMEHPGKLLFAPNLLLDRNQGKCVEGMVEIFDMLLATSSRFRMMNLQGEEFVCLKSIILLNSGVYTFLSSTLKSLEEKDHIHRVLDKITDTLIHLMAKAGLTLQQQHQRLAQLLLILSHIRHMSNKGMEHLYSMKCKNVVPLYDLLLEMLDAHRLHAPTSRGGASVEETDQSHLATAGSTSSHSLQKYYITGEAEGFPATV
# In short: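 Compounds were tested against 0.1 nM (final) 17beta-estradiol in VM7Luc4E2 cells, which express full-length ER-alpha and an ERE-luciferase reporter; luminescence was recorded following 22 h exposure.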
Compound,outcome [1],Potency [2],Potency [3],Potency [4],outcome [5],outcome [6],Potency [7],Potency [8],Potency [9],outcome [10]
CCCCC(O)/C=C(C)/C=C/C=C/C(=O)N1CCCC1=O (stereo not drawn),inactive,inactive,inactive,inactive,inactive,inactive,inactive,–,–,–
COc1ccc2cc(CCC(C)=O)ccc2c1,inactive,inactive,inactive,inactive,inactive,inactive,–,inactive,–,–
Cc1nnc(C(=O)NC(C)(C)c2nc(C(=O)NCc3ccc(F)cc3)c(O)c(=O)n2C)o1,inactive,inactive,inactive,inactive,inactive,inactive,inactive,inactive,–,–
CCOC(=O)CC,inactive,inactive,inactive,inactive,inactive,inactive,inactive,–,–,–
O=S(=O)(O)c1cc(I)c(O)c2ncccc12,inactive,inactive,inactive,inactive,inactive,inactive,inactive,inactive,–,–
NC(=O)CC[C@@H](N)C(=O)O,inactive,inactive,inactive,inactive,inactive,inactive,–,inactive,–,–
CNC(=O)c1c(I)c(NC(C)=O)c(I)c(C(=O)O)c1I,inactive,inactive,inactive,inactive,inactive,inactive,inactive,–,–,–
CC(C)C(C)C,inactive,inactive,inactive,inactive,inactive,inactive,inactive,–,–,–
CC(=O)O[C@@H]1CC2C3CCc4cc(OC(=O)c5ccccc5)ccc4C3CCC2(C)[C@H]1OC(C)=O (stereo partly drawn),inactive,–,inactive,inactive,inactive,inactive,inactive,–,10.6 µM (active),inactive
CCNC(=O)C(C)OC(=O)Nc1ccccc1 (stereo not drawn),inactive,inactive,inactive,inactive,–,inactive,–,–,–,–
COc1cc(C(=O)NC2CCCNC2)cc(OC)c1OC (stereo not drawn),inactive,inactive,–,inactive,inactive,inactive,inactive,inactive,–,–
CCOC(=O)[C@H](CCc1ccccc1)N[C@H]1CS[C@H](c2cccs2)CN(CC(=O)O)C1=O,inactive,–,inactive,inactive,inactive,inactive,inactive,inactive,inactive,–
COC(=O)c1ccc(NC(C)=O)cc1OC,inactive,–,inactive,inactive,inactive,inactive,inactive,–,inactive,inactive
COCCCOc1cc(C[C@@H](C[C@H](N)[C@@H](O)C[C@H](C(=O)NCC(C)(C)C(N)=O)C(C)C)C(C)C)ccc1OC,inactive,inactive,inactive,inactive,inactive,inactive,inactive,–,–,–
CC/C=C\CCCCCCCCCCOC(C)=O,inactive,inactive,–,inactive,inactive,inactive,inactive,–,–,inactive
CCCCCCC(=O)c1ccccc1,inactive,–,inactive,inactive,inactive,inactive,–,–,–,–
CCCCC(CC)COC(=O)CC#N (stereo not drawn),inactive,inactive,inactive,inactive,inactive,inactive,inactive,–,–,–
C=CCON/C(CCC)=C1\C(=O)CC(C)(C)C(C(=O)OC)=C1O,inactive,inactive,inactive,inactive,inactive,inactive,inactive,–,–,–
Cc1cc(C)c(C)c(C)c1,inactive,inactive,inactive,inactive,inactive,inactive,inactive,–,–,–
Cc1cc(=O)oc2cc(O[C@@H]3SC[C@@H](O)[C@H](O)[C@H]3O)ccc12,inactive,–,inactive,inactive,inactive,inactive,–,–,inactive,inactive
CCCCCCCCCCCC(C)=O,inactive,–,inactive,inactive,inactive,inactive,–,–,–,–
CC(C)=CCC/C(C)=C\C#N,inactive,inactive,inactive,inactive,–,inactive,inactive,–,–,–
CCc1ccc(CC)cc1,inactive,inactive,inactive,inactive,inactive,inactive,inactive,–,–,–
O=C1CCCc2c(O)cccc21,inactive,–,inactive,inactive,inactive,inactive,inactive,–,inactive,inactive
Cc1cc2c(cc1CC(=O)c1sccc1S(=O)(=O)Nc1onc(C)c1Cl)OCO2,inactive,inactive,–,inactive,inactive,inactive,–,–,–,–
NNC(=O)CCCCC(=O)NN,inactive,inactive,inactive,inactive,inactive,inactive,inactive,–,–,–
O=C(O)CCC(=O)Nc1ccc(S(=O)(=O)Nc2nccs2)cc1,inactive,inactive,inactive,–,inactive,inactive,inactive,inactive,–,–
CCc1ncc(C)[nH]1,inactive,–,inactive,inactive,inactive,inactive,inactive,–,inactive,–

# Source: PubChem BioAssay (Tox21)
